phage Ecoli inh: E. coli growth loss with phage present; AID 651602; growth absorbance; inhibition, % at 11.9 µM; actives 0.26% (n = 360,000); in the data active = inhibition above about 11%
AddAB inh: less growth of phage-infected E. coli with AddAB | actives 0.29% (n = 330,000) | inhibition, % at 11.9 µM | E. coli expressing H. pylori AddAB, absorbance growth; in the data active = inhibition above about 12%
Tat transport: inhibitors of E. coli Tat protein transport. E. coli MC4100 TorA-mCherry Tat export, fluorescence. inhibition, % at 10 µM. actives 0.036% (n = 340,000);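 active = mean replicate inhibition at least 50% and at least half of replicates individually reaching 50%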;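 also: exported cargo escapes ClpAP degradation while cytoplasmic cargo is degraded and loses fluorescence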
E coli growth-1: reduces bacterial viability in AddAB counter-screen | E. coli V3065 growth, OD600 absorbance, 18 h | inhibition, % at 11.9 µM | actives 0.27% (n = 330,000);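 active = inhibition above the campaign's mean inhibition across all tested compounds plus 3 SD, cut at about 9.9% in these data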;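 also: uninfected addAB+ strain grown without phage in ampicillin broth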
E coli growth-2: inhibitors of Escherichia coli growth | OD600, 23 h; hits give low values | OD600 absorbance (no concentration beside the values) | actives 0.21% (n = 330,000);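 active = OD600 absorbance below the run mean of sample wells minus 3.6 SD, in any replicate, cut at about 0.56 in these data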
RecBCD conf: confirmation: growth loss of phage-infected RecBCD+ E. coli (RecBCD inhibitor screen). E. coli V66 + T4 2- phage, growth OD. inhibition, % at 11.9 µM. shares compounds with phage Ecoli inh. AID 651982. actives 45% (n = 890);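 active = mean inhibition over triplicates exceeding the hit threshold derived in the original primary screen, cut at about 11% in these data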
Ecoli viability: bacterial viability inhibition counter-screen for RecBCD. shares compounds with phage Ecoli inh. E. coli viability, absorbance (OD) growth. inhibition, % at 11.9 µM. actives 29% (n = 890). AID 651983; in the data active = inhibition above about 20%;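 also: E. coli strain V66 grown with compound alone and no phage infection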
AddAB counter: growth loss of phage-infected AddAB E. coli, RecBCD counter-screen; shares compounds with phage Ecoli inh; E. coli expressing H. pylori AddAB + T4 phage, OD growth; gene 2 mutant T4, recBCD-deleted host; inhibition, % at 11.9 µM; actives 45% (n = 890); AID 651984;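 active = mean inhibition above the solvent-only control wells' mean plus 3 SD, cut at about 22% in these data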;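 also: higher means less bacterial growth from phage killing when AddAB is blocked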
Of the large screens only hits and unclear results are named; the others gave an inactive call (follow-up assays come after a bar, where shown). Rows were chosen to be rich in hits. Some 0.5% of all compounds tested hit in one or more screens of this group.

O=C(COc1ccccc1Cl)Nc1nnc(S(=O)(=O)N2CCCC2)s1	phage Ecoli inh 36.2 | RecBCD conf inactive | Ecoli viability inactive | AddAB counter inactive
CCOc1ccc(OCCCC(=O)ON=C(N)c2ccccc2Cl)cc1	phage Ecoli inh 11 | RecBCD conf inactive | Ecoli viability inactive | AddAB counter inactive
O=C1c2ccccc2NC(c2ccc(Cl)cc2Cl)N1O (stereo unspecified)	phage Ecoli inh 12.1, Tat transport inconclusive | RecBCD conf inactive | Ecoli viability inactive | AddAB counter inactive
COc1ccc(C2CC=C(C(=O)O)C(c3ccc(Cl)cc3)N2S(=O)(=O)c2ccccc2C)cc1 (stereo unspecified)	none (no result: phage Ecoli inh, AddAB inh, Tat transport, E coli growth-1)
O=C1NC(=O)C(=Cc2ccccc2Oc2ccc(Cl)cc2)S1	none (no result: phage Ecoli inh, AddAB inh, Tat transport, E coli growth-1)
Oc1c(I)cc(I)c2cccnc12	phage Ecoli inh 23, E coli growth-2 0.43 | RecBCD conf 26 | Ecoli viability 30 | AddAB counter 25
Cc1ccc2ccc(C(Nc3ccccc3)c3ccc(Cl)cc3)c(O)c2n1 (stereo unspecified)	phage Ecoli inh 11.8 (no result: AddAB inh, Tat transport, E coli growth-1, E coli growth-2) | RecBCD conf inactive | Ecoli viability inactive | AddAB counter inactive
NS(=O)(=O)c1ccc(CCNC(=O)CC(NC(=O)c2ccccc2Cl)c2ccccc2)cc1 (stereo unspecified)	phage Ecoli inh 15.2 | RecBCD conf inactive | Ecoli viability inactive | AddAB counter inactive
O=C(NC(c1ccc(Cl)cc1)c1cc(Cl)c2cccnc2c1O)c1cccnc1 (stereo unspecified)	none (no result: E coli growth-2)
Oc1ccc(/C=N/NC(=S)Nc2cccnc2)c(O)c1O	phage Ecoli inh 14.7 (no result: AddAB inh, E coli growth-1, E coli growth-2) | RecBCD conf 11.3 | Ecoli viability inactive | AddAB counter 32.5
Cc1cccc(NC(c2ccc(O)cc2)c2ccc3ccc(C)nc3c2O)n1 (stereo unspecified)	none
COc1cc(C(=O)N=c2sccn2C)c([N+](=O)[O-])cc1OC	none (no result: AddAB inh, E coli growth-1)
O=C(O)Cn1cc(F)c(=O)[nH]c1=O	none (no result: phage Ecoli inh, Tat transport)
O=C(NN=Cc1ccccc1F)c1cccc2ccccc12	none (no result: phage Ecoli inh, AddAB inh, Tat transport, E coli growth-1)
O=C(C=CNc1ccccc1Br)c1ccccn1	none (no result: phage Ecoli inh, AddAB inh, Tat transport, E coli growth-1)
OCCC1CC(O)C(O)[C@@]2(CCc3ccccc3CO2)O1 (stereo partly specified)	none (no result: phage Ecoli inh, AddAB inh, Tat transport, E coli growth-1)
Cc1cn([C@H]2C=C[C@@H](CO)O2)c(=O)[nH]c1=O	phage Ecoli inh 22 | RecBCD conf 16 | Ecoli viability inactive | AddAB counter 51
CCCc1nc2c(=O)n(C)c(=O)nc-2n(C)n1	phage Ecoli inh 18.2, E coli growth-2 0.439 (no result: AddAB inh, E coli growth-1) | RecBCD conf 15.7 | Ecoli viability inactive | AddAB counter 35.7
O=C(CSc1ccc(-c2ccccc2)nn1)c1ccccc1	none
CC(=O)c1cn(CC(=O)Nc2ccccc2)c2ccccc12	phage Ecoli inh 12, AddAB inh 14, E coli growth-1 11 | RecBCD conf inactive | Ecoli viability inactive | AddAB counter inactive
CC(=O)NC(c1ccc(N(C)C)cc1)c1cc(Cl)c2cccnc2c1O (stereo unspecified)	phage Ecoli inh 18.6 (no result: AddAB inh, Tat transport, E coli growth-1, E coli growth-2) | RecBCD conf inactive | Ecoli viability inactive | AddAB counter 21.6
O=C1C=CC(n2cc(F)c(=O)[nH]c2=O)O1 (stereo unspecified)	phage Ecoli inh 24 (no result: AddAB inh, Tat transport, E coli growth-1, E coli growth-2) | RecBCD conf 32 | Ecoli viability 22 | AddAB counter 46
COC(=O)CC1c2ccccc2S(=O)(=O)N1Cc1ccc(OC)cc1 (stereo unspecified)	none (no result: phage Ecoli inh, AddAB inh, Tat transport, E coli growth-1)
CC(C)C[C@H](NC(=O)N1CCCCCC1)C(=O)O	phage Ecoli inh 55 | RecBCD conf inactive | Ecoli viability inactive | AddAB counter inactive
Cc1c(C(=O)NNC(=O)c2ccccc2O)oc2ccccc12	phage Ecoli inh 13 (no result: AddAB inh, Tat transport, E coli growth-1, E coli growth-2) | RecBCD conf inactive | Ecoli viability inactive | AddAB counter inactive
CCCOc1ccc(-c2nn(-c3ccccc3)cc2C=C2SC(N)=NC2=O)cc1	none (no result: phage Ecoli inh, AddAB inh, Tat transport, E coli growth-1)
O=C(NN=Cc1cc(Br)ccc1O)c1ccncc1	none (no result: phage Ecoli inh, AddAB inh, Tat transport, E coli growth-1)
Cc1cnc(CNC(=O)c2ccc3oc(C(C)C)nc3c2)[nH]1	none
CCOc1ccc(C(Nc2cccnc2)c2cc(Cl)c3cccnc3c2O)cc1 (stereo unspecified)	phage Ecoli inh 17, E coli growth-1 20 | RecBCD conf inactive | Ecoli viability inactive | AddAB counter inactive
O=C(Nc1ccccc1)Nc1cccc(C(F)(F)F)c1	phage Ecoli inh 11 | RecBCD conf inactive | Ecoli viability inactive | AddAB counter inactive
COc1ccccc1S(=O)(=O)Cc1ccc(C(=O)N2CCOCC2)o1	phage Ecoli inh 35 | RecBCD conf inactive | Ecoli viability inactive | AddAB counter inactive
Nc1c(Cl)ncnc1N/N=C/c1ccccn1	phage Ecoli inh 30 (no result: Tat transport, E coli growth-2) | RecBCD conf 38 | Ecoli viability 49 | AddAB counter 37
CCOC(=O)CC1c2ccc(C(F)(F)F)cc2S(=O)(=O)N1c1ccccc1 (stereo unspecified)	none (no result: phage Ecoli inh, AddAB inh, Tat transport, E coli growth-1)
CN(Cc1nc(Cc2ccccc2F)no1)CC1(N2CCOCC2)CCCCC1	none
CCOc1ccc(NC(=O)C2CCCN(S(=O)(=O)c3cnc[nH]3)C2)cc1 (stereo unspecified)	none (no result: phage Ecoli inh)
O=C1C2C(C(=O)N1N=Cc1ccco1)C1C=CC2C12CC2 (stereo unspecified)	none (no result: phage Ecoli inh, AddAB inh, Tat transport, E coli growth-1)
O=C(O)CC1c2ccccc2S(=O)(=O)N1c1ccccc1 (stereo unspecified)	none (no result: phage Ecoli inh, AddAB inh, Tat transport, E coli growth-1)
CN1CCN(c2ccc(-c3ccc4ccccc4n3)cc2)CC1	none (no result: AddAB inh, E coli growth-1)
CCC(=O)NC(c1ccc(OC)c(OC)c1)c1cc(Cl)c2cccnc2c1O (stereo unspecified)	phage Ecoli inh 15 (no result: AddAB inh, E coli growth-1) | RecBCD conf inactive | Ecoli viability inactive | AddAB counter inactive
COc1ccc(CCc2cc(OC)c(OC)c(OC)c2)cc1	none (no result: AddAB inh, E coli growth-1, E coli growth-2)
O=C(Nc1cccc([N+](=O)[O-])c1)c1ccc([N+](=O)[O-])o1	phage Ecoli inh 20 (no result: AddAB inh, Tat transport, E coli growth-1, E coli growth-2) | RecBCD conf 15 | Ecoli viability inactive | AddAB counter 90
Cc1ccc2ccc(C(Nc3ccccc3)c3ccccc3)c(O)c2n1 (stereo unspecified)	phage Ecoli inh 12.5 (no result: AddAB inh, Tat transport, E coli growth-1, E coli growth-2) | RecBCD conf inactive | Ecoli viability inactive | AddAB counter inactive
CC[C@@]12C(=O)N(c3ccccc3)C(=O)N1C(c1ccc(OC)cc1)C1C(=O)N(C(C)(C)C)C(=O)C12 (stereo partly specified)	none (no result: phage Ecoli inh, AddAB inh, Tat transport, E coli growth-1)
Nn1c(SCc2cccc(Br)c2)nnc1-c1ccncc1	phage Ecoli inh 99.6 | RecBCD conf inactive | Ecoli viability inactive | AddAB counter inactive
O=C(Nc1ccc(N2CCCC2)c(Cl)c1)c1ccc([N+](=O)[O-])o1	none (no result: AddAB inh, E coli growth-1)
O=C(NN=Cc1ccc(O)cc1O)NC12CC3CC(CC(C3)C1)C2	none (no result: phage Ecoli inh, AddAB inh, Tat transport, E coli growth-1)
Cc1ccc(/C=C/C(=O)c2c(C)nc3ccccn23)cc1	phage Ecoli inh 12 | RecBCD conf inactive | Ecoli viability inactive | AddAB counter inactive
